Bioassay records as filed in PubChem BioAssay.
The list is not random: actives were taken first. Their share in the collection is about 7.5%.
ELG1 genotox: induces genotoxicity in HEK293T cells with luciferase-tagged ELG1. HEK293T ELG1-luciferase reporter, luminescence, 16 h. Potency, µM (top dose mostly 46 µM), actives largely listed as activators. 1.3% of 330,000 active. AID 504466; also: nearly all actives have a fitted effect of over 60% in size
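Quantitative HTS format in 1536-well plates. HEK293T ELG1-luciferase reporter cells receive test compound and are incubated 16 hr at 37 °C, 5% CO2; ONE-Glo added, 30 min room temperature, then luminescence read.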
Rab9 prom act: activates the Rab9 promoter; Huh7 Rab9 promoter-luciferase reporter, luminescence, 24 h; Potency, µM (series often up to 9.22 µM), hits mostly activators; 2.8% of 320,000 active; AID 485297; also: nearly all actives have a fitted effect of over 60% in size
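Steps: seed 1500 Huh7 Rab9-luc cells per well, rest 2 h at 37 °C; add compound in DMSO; incubate 24 h; add luciferase reagent, 10 min ambient; read luminescence.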
FLuc modulator: inhibits or activates purified firefly luciferase, miR-21 counter-screen; P08659; purified FLuc, Km substrates, luminescence inhibition; Potency, µM (top dose mostly 57.5 µM), usual class: inhibitors; 6.9% of 360,000 active; also: nearly all actives have a fitted effect of over 55% in size
Target sequence (P08659 whole entry, looked up): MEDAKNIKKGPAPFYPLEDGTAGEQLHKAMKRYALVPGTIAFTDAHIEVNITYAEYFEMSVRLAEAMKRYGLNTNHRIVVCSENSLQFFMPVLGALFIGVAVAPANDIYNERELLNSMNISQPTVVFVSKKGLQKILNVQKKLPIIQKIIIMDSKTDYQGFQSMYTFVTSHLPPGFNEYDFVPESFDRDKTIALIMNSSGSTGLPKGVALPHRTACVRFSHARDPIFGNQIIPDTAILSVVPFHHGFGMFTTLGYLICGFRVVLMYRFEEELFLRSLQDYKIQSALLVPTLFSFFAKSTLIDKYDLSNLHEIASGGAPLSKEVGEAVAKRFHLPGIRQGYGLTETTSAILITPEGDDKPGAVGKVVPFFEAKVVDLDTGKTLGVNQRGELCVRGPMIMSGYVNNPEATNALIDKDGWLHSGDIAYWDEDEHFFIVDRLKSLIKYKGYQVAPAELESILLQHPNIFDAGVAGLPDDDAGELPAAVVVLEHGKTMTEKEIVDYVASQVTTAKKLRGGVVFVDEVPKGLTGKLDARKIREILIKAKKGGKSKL
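Biochemical qHTS of compounds, final roughly 60 µM downward over six points, against 10 nM purified firefly luciferase using Km concentrations of substrates (10 uM D-luciferin, 10 uM ATP) in Tris acetate pH 7.5 buffer; luminescence output.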
NPC1 prom act: NPC1 promoter activation; Huh7 NPC1 promoter luciferase reporter, 24 h; 2.4% of 320,000 active; Potency, µM (series often up to 9.22 µM), actives largely listed as activators; also: nearly all actives have a fitted effect of over 60% in size
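Huh7 reporter cells (NPC1 promoter driving luciferase) are dosed with compound for 24 h at 37 °C, 5% CO2; luciferase detection reagent is then added and luminescence measured after 10 min at ambient temperature.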
SMN2 splice enh: enhancers of SMN2 splice variant expression | HEK293 SMN2-luciferase splicing reporter, luminescence, 30-36 h | Potency, µM (highest dose often 46.1 µM), hits mostly activators | 2.8% of 210,000 active | AID 1458; also: nearly all actives have a fitted effect of over 55% in size
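HEK293 cells carry an SMN2 […]–luciferase reporter in which exon 7 inclusion puts luciferase in frame. Cells were plated 10-12 h before compound addition, then incubated 30-36 h at 37C. ONE-Glo luminescence was read; sodium butyrate at 4.5 mM final served as control.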
Of the large screens only hits and unclear results are named; the others gave an inactive call. Calls follow the shape of the dose curve; as a rule, active = well fitted curve in the direction sought with a large enough effect; inconclusive = small, poorly fitted or top-dose-only effect, or another doubt; inactive = no such curve, though single readings can be large; an effect the other way counts as inactive or inconclusive.

COc1cccc(C(=O)Oc2ccc(/C=N/Nc3ccc(C(=O)O)cc3)cc2OC)c1	ELG1 genotox inconclusive, Rab9 prom act inconclusive, FLuc modulator 23.9µM, NPC1 prom act 0.447µM (no result: SMN2 splice enh)
COC(=O)c1cc(C(=O)N2CCN(c3cccc(C)c3C)CC2)cc([N+](=O)[O-])c1	none
CC(=O)c1cccc(Nc2nc(-c3ccccc3)cs2)c1	ELG1 genotox inconclusive, Rab9 prom act 1.3µM, FLuc modulator 3.4µM, NPC1 prom act 3.2µM, SMN2 splice enh 11µM
COc1ccc(-c2noc(-c3ccccc3C(=O)NCc3ccco3)n2)cc1	FLuc modulator inconclusive
CCn1c(SCC(=O)Nc2sccc2C(N)=O)nnc1C1CC1	none (no result: SMN2 splice enh)
COc1ccccc1NC(=O)CSc1ccc(-c2ccccn2)nn1	ELG1 genotox inconclusive (no result: SMN2 splice enh)
O=C(OCC(=O)N1CCCCC1)c1cc2ccccc2cc1O	ELG1 genotox inconclusive, FLuc modulator 24µM
O=C(Cc1ccc(Cl)cc1)Nc1ccc(-c2cc3ccccc3oc2=O)c(Cl)c1	none
COc1ccc(N2CCOCC2)c(NC(=O)c2ccc3c(c2)OCO3)c1	none (no result: SMN2 splice enh)
Cc1ccnc(NC(=O)c2ccc(OCc3c(C)noc3C)cc2)c1	Rab9 prom act inconclusive, NPC1 prom act inconclusive (no result: SMN2 splice enh)
Cc1ccc(CC2CC(=O)N(c3ncccn3)C2=O)cc1 (stereo not drawn)	none (no result: SMN2 splice enh)
Cc1cccc(NC(=O)c2sc(C)nc2C)c1	Rab9 prom act inconclusive, FLuc modulator 24µM, NPC1 prom act inconclusive, SMN2 splice enh inconclusive
Nc1[nH]nc2c1NN(c1ccc(Cl)cc1Cl)N2	ELG1 genotox inconclusive, FLuc modulator 12µM, NPC1 prom act inconclusive, SMN2 splice enh inconclusive
CCOc1ccc(C(=O)NCC(=O)N2CCC3(CC2)NCCc2[nH]cnc23)cc1	none (no result: SMN2 splice enh)
O=C1C(C=NCc2ccco2)=C(O)c2ccccc21	ELG1 genotox 5.2µM, FLuc modulator 6.7µM, SMN2 splice enh inconclusive
O=C(NCC1CCCO1)c1sc2ccccc2c1Cl (stereo not drawn)	ELG1 genotox inconclusive, Rab9 prom act inconclusive, FLuc modulator 19µM, NPC1 prom act inconclusive, SMN2 splice enh 13µM
CC(=O)Nc1cccc(-c2csc(N)n2)c1	none
O=C(N/N=C/c1ccc(F)c(F)c1)c1cc2c(s1)-c1ccccc1CC2	none
O=C(Nc1ccc2ccccc2c1)[C@H]1C[C@@H]1[C@H](NP(=O)(c1ccccc1)c1ccccc1)c1ccccc1	none (no result: ELG1 genotox, Rab9 prom act, FLuc modulator, NPC1 prom act)
CCN(CC)c1cc(-c2ccccc2)ncn1	FLuc modulator inconclusive
COc1ccc(NS(=O)(=O)c2cc(C(=O)N3CCC3)ccc2C)cc1	none (no result: SMN2 splice enh)
O=C(N/N=C/c1ccncc1)c1ccccc1	FLuc modulator inconclusive
CCc1cccc(NC(=O)Nc2cccs2)c1	ELG1 genotox inconclusive, Rab9 prom act 2.8µM, FLuc modulator 8.5µM, NPC1 prom act inconclusive, SMN2 splice enh 13µM
O=C(NCc1ccc(Cl)cc1)c1cnn2ccccc12	ELG1 genotox inconclusive, Rab9 prom act 2.5µM, FLuc modulator 13µM, NPC1 prom act 4µM, SMN2 splice enh inconclusive
CCCCCCC(=O)N/N=C1\CCCc2ccccc21	none
CN(C)c1ccc(C(=O)OCC(=O)N2CCCCCC2)cc1	Rab9 prom act 3.5µM, FLuc modulator inconclusive, NPC1 prom act inconclusive
COc1cc(C2CC(=O)N(c3ccc(C)c(Cl)c3)C3=C2C(=O)OC3)cc(OC)c1OC (stereo not drawn)	none (no result: ELG1 genotox, Rab9 prom act, NPC1 prom act)
O=C(Nc1nc(-c2ccccn2)cs1)C12CC3CC(CC(O)(C3)C1)C2	ELG1 genotox inconclusive, Rab9 prom act 3.2µM, FLuc modulator 6.7µM, NPC1 prom act 2.2µM, SMN2 splice enh 11µM
COc1cc(CNc2ccc(N3CCCC3)cc2)ccc1OCc1ccccc1	ELG1 genotox inconclusive, FLuc modulator 6.01µM
CCC(C(=O)Nc1cc(-c2nc3cccnc3s2)ccc1C)c1ccccc1 (stereo not drawn)	FLuc modulator 10.7µM (no result: ELG1 genotox, Rab9 prom act, NPC1 prom act, SMN2 splice enh)
Clc1ccc(-c2noc(CN3CCCC3)n2)cc1	ELG1 genotox 10µM, Rab9 prom act inconclusive, FLuc modulator 19µM, NPC1 prom act inconclusive, SMN2 splice enh inconclusive
Cc1ccc2nc(SCC(=O)Nc3ccc(C#N)cc3)[nH]c2c1	none (no result: ELG1 genotox, Rab9 prom act, NPC1 prom act)
Cc1ccc(S(=O)(=O)Nc2ccc3c(c2)ncn3C(C)(C)C)cc1	none
CCN(CC)c1ccc(/C=C/c2nc3ccccc3s2)cc1	ELG1 genotox 0.46µM, FLuc modulator 0.6µM, NPC1 prom act inconclusive
C/C(=N\NC(=O)c1cccs1)c1ccc(C(=O)O)s1	ELG1 genotox inconclusive (no result: SMN2 splice enh)
CCn1cc(/C=C(\NC(=O)c2ccccc2Cl)C(=O)NCCN2CCOCC2)c2ccccc21	FLuc modulator 16.9µM (no result: SMN2 splice enh)
CN(C)c1ccc(/C=N/NC(=O)C(O)(c2ccccc2)c2ccccc2)o1	none
COc1ccc(/C=N/OC(=O)Nc2ccc(Cl)cc2)c(OC)c1	FLuc modulator 12µM (no result: SMN2 splice enh)
CCCc1cc(=O)n2[nH]c(SCc3ccc(Cl)cc3)nc2n1	none (no result: SMN2 splice enh)
O=C1CC(Cc2ccccc2)C(=O)N1c1ncccn1 (stereo not drawn)	ELG1 genotox 15µM, Rab9 prom act inconclusive, FLuc modulator 15µM, NPC1 prom act 2.2µM (no result: SMN2 splice enh)
COc1ccc(-n2ccnc2SCC(=O)NC2CCCC2)cc1	none (no result: SMN2 splice enh)
O=c1c2c3c(sc2n(Cc2ccc(F)cc2Cl)c(=O)n1-c1ccc(Cl)cc1)CCC3	none (no result: ELG1 genotox, Rab9 prom act, NPC1 prom act, SMN2 splice enh)
Clc1ccc(-c2noc(CCCOc3ccccc3)n2)cc1	none
CC(=O)Nc1ccc(C(=O)CSc2ncn(-c3ccccc3)n2)cc1	ELG1 genotox inconclusive, SMN2 splice enh 7.08µM
Cc1ccc(CCNC(=O)CCSCc2ccccc2F)cc1	none (no result: ELG1 genotox, Rab9 prom act, NPC1 prom act, SMN2 splice enh)
Nc1n[nH]c(N)c1N=Nc1ccc2c(c1)OCO2	Rab9 prom act inconclusive, FLuc modulator 12µM, NPC1 prom act inconclusive
COc1ccc2c3c(c(=O)oc2c1)C1O[C@](c2ccsc2)(Cc2ccccc21)O3	none (no result: ELG1 genotox, SMN2 splice enh)
Cc1ccc2nc(SCC(=O)N3CCN(c4ccccc4)CC3)[nH]c2c1	none (no result: SMN2 splice enh)
